Results filed as inconclusive are left out. Activity calls are given as the source filed them. Unless noted, the call rests on the fitted dose curve; in most records, active means well fitted curve in the direction sought with a large enough effect in the repeat runs; inconclusive means weak or mixed curves; inactive means no such curve, though single readings can be large; an effect the other way counts as inactive or inconclusive.
Tests used:
[1] = qHTS assay to identify small molecule agonists of the vitamin D receptor (VDR) signaling pathway - cell viability counter screen (AID 743224); further: series mostly up to about 63 µM; nearly all actives have a fitted effect of over 50% in size
Procedure, shortened: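 Cells: VDR-bla, 2,000/well, settled 4 h. Treatment: compounds in DMSO, 16 h, 37C/5% CO2. Readout: CellTiter-Glo luminescence after 30 min RT.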

[2] = qHTS assay to identify small molecule agonists of the NFkB signaling pathway (AID 1159509; active means well fitted curve in the direction sought with a large enough effect in the signal ratio in the repeat runs, not every such curve was filed as active; the % refers to the signal ratio; further: series mostly up to about 61 µM)
Procedure, shortened: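 Beta-lactamase reporter assay run in quantitative high-throughput format on an NF-kB-responsive ME-180 line, with 5 hr compound treatment and a FRET-based blue/green fluorescence readout.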

[3] = qHTS assay to identify small molecule agonists of the NFkB signaling pathway - cell viability counter screen (AID 1159515; calls by dose curve; further: series mostly up to about 61 µM; nearly all actives have a fitted effect of over 55% in size)
Procedure, shortened: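 Cells are seeded (2,000 NFkB-bla ME-180 per well), rested overnight, and dosed with DMSO-dissolved compounds for 5 hr at 37 C. Viability is then read by CellTiter-Glo luminescence after 30 min at room temperature.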

[4] = qHTS assay to identify small molecule agonists of the endoplasmic reticulum stress response signaling pathway (AID 1159516; active means well fitted activation curve with a large enough effect in the signal ratio in the repeat runs, not every such curve was filed as active; the % refers to the signal ratio)
Procedure, shortened: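 Cells are seeded at 1,500 per well and incubated overnight. Compounds in DMSO are added for 5 hr at 37 C, then beta-lactamase FRET substrate for 2 hr at room temperature, and fluorescence at 460 and 530 nm is measured.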

[5] = qHTS assay to identify small molecule agonists of the endoplasmic reticulum stress response signaling pathway - cell viability counter screen (AID 1159517; calls by dose curve;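 further: HeLa cells carrying an ER stress response element beta-lactamase reporter; series mostly up to about 61 µM; nearly all actives have a fitted effect of over 50% in size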)
Procedure, shortened: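 After overnight attachment, ESRE-bla HeLa cells were treated with Tox21 library compounds for 5 hr. CellTiter-Glo luminescence, read 30 min post-addition at room temperature, reported viability.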

[6] = qHTS assay to identify small molecule antagonists of the retinoid-related orphan receptor gamma (ROR-gamma) signaling pathway - cell viability counter screen (AID 1159520); further: nearly all actives have a fitted effect of over 50% in size
Procedure, shortened: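 Cytotoxicity was read from cellular ATP (CellTiter-Glo luminescence) after 16 hr at 37 C with 1 uM doxycycline induction. The inducer was added 2 hr after compound transfer to Tet-on ROR gamma CHO cells.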

[7] = molecular target: Nuclear receptor ROR-gamma (Homo sapiens) (UniProt P51449); assay: qHTS assay to identify small molecule antagonists of the retinoid-related orphan receptor gamma (ROR-gamma) signaling pathway (AID 1159521;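 further: CHO cells with doxycycline inducible ROR-gamma driving an RORE luciferase reporter; top concentration of the series differs between compounds; nearly all actives have a fitted effect of over 50% in size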)
Procedure, shortened: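 Decreased RORE-driven luciferase luminescence indicates antagonism. Tet-on RORγ CHO cells received compound, then 1 uM final doxycycline 2 h later; signal read after 16 h incubation.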

[8] = qHTS assay to identify small molecule agonists of the AP-1 signaling pathway - cell viability counter screen (AID 1159525; calls by dose curve; further: nearly all actives have a fitted effect of over 55% in size)
Procedure, shortened: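 Intracellular ATP by Cell Titer Glo luminescence (30 min, RT) in the same ME-180 AP-1-bla wells after the 5 h compound exposure at 37 °C. Normalised to tetra n-octyl ammonium bromide and DMSO controls.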

[9] = qHTS assay to identify small molecule agonists of the AP-1 signaling pathway (AID 1159526; calls by dose curve)
[10] = molecular target: Retinoic acid receptor RXR-alpha (Homo sapiens) (UniProt P19793); assay: qHTS assay to identify small molecule agonists of the RXR signaling pathway (AID 1159527; calls by dose curve; further: nearly all actives have a fitted effect of over 35% in size)
Procedure, shortened: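 16 hr incubation of compound-treated RXR-alpha-UAS-bla HEK 293T cells (2% charcoal-stripped FBS, 37 C) preceded a 2 hr room-temperature LiveBLAzer FRET substrate step and blue/green fluorescence measurement.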

[11] = qHTS assay to identify small molecule agonists of the RXR signaling pathway - cell viability counter screen (AID 1159529)
Procedure, shortened: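 In this parallel viability measure, GeneBLAzer RXR-alpha HEK 293T cells (2% charcoal-stripped FBS) were given a 5 hr preincubation, treated with compounds 16 hr at 37 C, and read by CellTiter-Glo luminescence.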

[12] = qHTS assay to identify small molecule antagonists of the retinoid acid receptor (RAR) signaling pathway - cell viability counter screen (AID 1159551); further: nearly all actives have a fitted effect of over 35% in size
Procedure, shortened: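 Cells (C3RL4) are plated, incubated overnight, dosed with compound in DMSO, then given retinol at 1 uM final. After 6 h at 37 C, CellTiter-Glo is added and luminescence read following 30 min at room temperature.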

[13] = qHTS assay to identify small molecule antagonists of the retinoic acid receptor (RAR) signaling pathway (AID 1159552; further: nearly all actives have a fitted effect of over 50% in size)
Procedure, shortened: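 C3RL4 RARE-luc cells, overnight plating; retinol 1 uM final added right after compound; 6 hr 37 C; luciferase read at 30 min RT.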

[14] = qHTS assay to identify small molecule antagonists of the vitamin D receptor (VDR) signaling pathway - cell viability counter screen (AID 743225); further: nearly all actives have a fitted effect of over 50% in size
Procedure, shortened: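 Parallel cytotoxicity test: VDR-UAS-bla HEK 293T, 3 nM (final) 1-alpha,25-dihydroxyvitamin D3 with test compound, 16 h, 37C. Endpoint is CellTiter-Glo luminescence in the same wells.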

[15] = qHTS assay to identify small molecule agonists of the retinoic acid receptor (RAR) signaling pathway (AID 1159553)
Procedure, shortened: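 Seed C3RL4 reporter cells at 1,000 per well and incubate overnight at 37 C. Add compounds in DMSO, incubate 6 hr. Add luciferase reagent, wait 30 min at room temperature, read luminescence.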

[16] = qHTS assay to identify small molecule antagonists of the estrogen related receptor (ERR) signaling pathway - cell viability counter screen (AID 1224818); further: series mostly up to about 46 µM
Procedure, shortened: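 ERR cells, 2,000/well; 6 h settle at 37 C/5% CO2; compound pin transfer (DMSO); 17.5 h at 37 C; CellTiter-Fluor, 30 min, fluorescence read.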

[17] = qHTS assay to identify small molecule antagonists of the estrogen related receptor (ERR) signaling pathway (AID 1224819)
Procedure, shortened: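 qHTS in ERR cells, 2,000/well, 1536 format. Cpd (DMSO) added after 6 h settle, 18 h 37 C. One-Glo luminescence, 30 min RT.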

[18] = qHTS assay to identify small molecule agonists of the estrogen related receptor (ERR) signaling pathway (AID 1224820)
Procedure, shortened: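 Following a 6 h settling period, 2,000 ERR cells per well receive DMSO-dissolved compounds by pin tool and incubate 18 h at 37 C; agonist activity is scored from One-Glo luminescence read 30 min post-addition.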

[19] = test system: estrogen-related receptor alpha (ERRalpha) with PGC-1alpha coactivator, human; assay: qHTS assay to identify small molecule antagonists of the estrogen related receptor signaling pathway with the pleiotropic PPARgamma coactivator (PGC) (AID 1224821; calls by dose curve)
Procedure, shortened: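 Screening used NTP's PGC/ERR cells, dosed via pin tool with compound in DMSO alongside positive and negative controls. After 18 h at 37 C, One-Glo reagent sat 30 min at room temperature before luminescence detection.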

[20] = qHTS assay to identify small molecule antagonists of the estrogen related receptor signaling pathway with the pleiotropic PPARgamma coactivator (PGC) cell viability counter screen (AID 1224822;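 further: series mostly up to about 46 µM; viability read after 17.5 h compound exposure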)
Procedure, shortened: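 Multiplexed viability counter screen run in PGC/ERR cells treated with compounds for 17.5 h at 37 C; live-cell protease signal measured by CellTiter-Fluor fluorescence.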

Measured: Potency

Chain of Retinoic acid receptor RXR-alpha (Homo sapiens) (P19793 whole entry, looked up): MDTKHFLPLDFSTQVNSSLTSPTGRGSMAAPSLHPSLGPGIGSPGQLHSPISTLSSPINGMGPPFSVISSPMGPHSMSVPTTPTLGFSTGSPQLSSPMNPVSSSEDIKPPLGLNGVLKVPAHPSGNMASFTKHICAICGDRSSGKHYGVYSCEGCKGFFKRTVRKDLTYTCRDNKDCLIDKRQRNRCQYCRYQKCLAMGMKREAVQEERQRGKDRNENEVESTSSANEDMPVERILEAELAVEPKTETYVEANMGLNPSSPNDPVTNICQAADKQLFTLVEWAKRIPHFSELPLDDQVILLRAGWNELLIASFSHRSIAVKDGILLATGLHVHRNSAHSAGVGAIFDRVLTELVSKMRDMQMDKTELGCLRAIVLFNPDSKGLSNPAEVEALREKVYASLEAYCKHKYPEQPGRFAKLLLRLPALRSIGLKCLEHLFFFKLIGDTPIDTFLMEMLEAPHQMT

Nc1ccc2cc(S(=O)(=O)O)cc(O)c2c1
not listed: [14] | [15] | [16] | [17] | [18] | [19] | [20]
inactive: all other assays above

CCN(CC)CC(=O)Nc1c(C)cccc1C
not listed: [13]
inactive: all other assays above

NS(=O)(=O)c1cc2c(cc1Cl)CN(C1CCCCC1)C2=O
not listed: [14] | [15] | [16] | [17] | [18] | [19] | [20]
inactive: all other assays above

CCCOC(OCCC)OCCC
not listed: [11] | [13] | [15] | [16] | [17] | [18] | [19] | [20]
inactive: all other assays above

Cc1cccc2nccnc12
not listed: [8] | [15] | [16] | [17] | [18] | [19] | [20]
inactive: all other assays above

O=C(O)Cc1ccc(Cl)cc1Cl
not listed: [6] | [15] | [16] | [17] | [18] | [19] | [20]
inactive: all other assays above

CC(C(=O)O)c1ccc2c(c1)CC(=O)c1ccccc1S2 (centres undefined)
not listed: [8] | [13] | [15] | [16] | [17] | [18] | [19] | [20]
inactive: all other assays above

O=C1O[C@@H]2[C@@H](O)[C@H](O)O[C@@H]2[C@H]1O
inactive: [1] | [2] | [3] | [4] | [5] | [6] | [7] | [8] | [9] | [10] | [12]

COCCOC(=O)C1=C(C)NC(C)=C(C(=O)OC(C)C)C1c1cccc([N+](=O)[O-])c1 (centres undefined)
not listed: [11] | [13] | [15] | [17] | [18] | [19] | [20]
inactive: all other assays above

Cc1ccccc1N=O
not listed: [6] | [13] | [16] | [17] | [18] | [19] | [20]
inactive: all other assays above

CC(=O)Nc1ccc(S(=O)(=O)Cl)cc1
inactive: [1] | [14] | [2] | [3] | [4] | [5] | [6] | [7] | [9] | [10]

CNC(=O)[C@H]1O[C@@H](n2cnc3c(NCc4cc(Cl)ccc4OCc4cc(C)no4)ncnc32)[C@H](O)[C@@H]1N
inactive: [1] | [14] | [2] | [3] | [4] | [5] | [6] | [7] | [8] | [9] | [10]

CC1=C(C(=O)O)N2C(=O)[C@@H](NC(=O)[C@H](N)c3ccc(O)cc3)[C@H]2SC1
not listed: [8] | [14] | [16] | [17] | [18] | [19] | [20]
inactive: all other assays above

N#Cc1ccc(C(=O)O)cc1
inactive: [1] | [14] | [2] | [3] | [4] | [5] | [6] | [7] | [9] | [10] | [12]

CCC(C)(CCC(C)C)C(=O)O (centres undefined)
not listed: [8] | [15] | [16] | [17] | [18] | [19] | [20]
inactive: all other assays above

Nc1ccc(S(=O)(=O)Nc2ccc(Cl)nn2)cc1
inactive: [1] | [14] | [2] | [3] | [4] | [5] | [6] | [7] | [9] | [10] | [12]

CCOCCOCCOCC
not listed: [6] | [15] | [16] | [17] | [18] | [19] | [20]
inactive: all other assays above

CCN1CCc2nc(N)oc2CC1
not listed: [8] | [13] | [14] | [15] | [17] | [18] | [19]
inactive: all other assays above

CC1(CO)CN(c2ccccc2)NC1=O (centres undefined)
not listed: [1] | [6] | [14] | [16] | [17] | [18] | [19] | [20]
inactive: all other assays above

Source: PubChem BioAssay (Tox21)
